A short description of assay [1]: NCI Yeast Anticancer Drug Screen. Data for the rad50 strain (AID 155).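 Also: 0% = growth of vehicle-only cultures of the same strain.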 The note with it: S. cerevisiae rad50 strain growth inhibition; at 50.0 µM; stronger effect = higher value. In short, it runs like this: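 A DNA repair-deficient yeast mutant serves as the test organism; compound-induced growth inhibition is calculated against vehicle-treated cells.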
A short description of assay [2]: NCI Yeast Anticancer Drug Screen. Data for the mec2-1 strain (AID 157). The note with it: S. cerevisiae mec2-1 strain, at 50.0 µM, stronger effect = higher value. An outline of the steps: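 Mutant yeast (mec2-1) grown with compound; growth inhibition relative to vehicle control reported.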
Assay [3] can be described thus: NCI Yeast Anticancer Drug Screen. Data for the sgs1 mgt1 strain (AID 161).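 Also: 0% = growth of cultures given vehicle only.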 The note with it: S. cerevisiae sgs1 mgt1 strain, at 50.0 µM, stronger effect = higher value. An outline of the steps: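 Compounds are added to genetically altered yeast, and growth is compared with cultures given vehicle alone to give percent inhibition.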
Assay [4] can be described thus: NCI Yeast Anticancer Drug Screen. Data for the cln2 rad14 strain (AID 165).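 Also: 0% = growth equal to vehicle treated cultures.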 The note with it: S. cerevisiae cln2 rad14 strain, at 50.0 µM, stronger effect = higher value. In short, it runs like this: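 Readout is yeast growth inhibition versus vehicle-treated controls, using a strain with cln2 and rad14 alterations exposed to compound.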
Assay [5] in a line: NCI Yeast Anticancer Drug Screen. Data for the bub3 strain (AID 167). The note with it: S. cerevisiae bub3 mutant strain, at 50.0 µM, stronger effect = higher value. An outline of the steps:
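Inhibition values come from growth of compound-treated mutant yeast normalised to vehicle-treated controls.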

Assay [6] is described as follows: NCI Yeast Anticancer Drug Screen. Data for the mlh1 rad18 strain (AID 175). The note with it: S. cerevisiae mlh1 rad18 strain growth inhibition; at 50.0 µM; stronger effect = higher value. An outline of the steps:
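Genetically defined yeast (DNA repair-deficient) exposed to compounds; growth inhibition determined relative to vehicle.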

The structures appear in SMILES notation. The panel holds about 79,000 compounds, 15% with a hit somewhere; the sample as a whole holds those more often. Values without a mark were called inactive. Active and inactive are the calls of the source. Rule as the data show it: active = growth inhibition above about 70%; inactive = the rest. Where a SMILES comes first, the peptide text is derived from it. The star is where a group is joined. Cbz = O=C(OCc1ccccc1)*

As to `CC(C)CCCC(C)CCCC(C)CCCC(C)CC(=O)O` (stereo unspecified), the growth inhibition was -9.35% in assay [1]; -25.5% in assay [2]; -16.9% in assay [3]; 43% in assay [4]; -1.2% in assay [5]; -23.3% in assay [6].
As for `O=C(Nc1ccccc1)c1nn(-c2cc(S(=O)(=O)O)c([N+](=O)[O-])cc2Cl)[n+](-c2cc(S(=O)(=O)[O-])c([N+](=O)[O-])cc2Cl)n1`, the growth inhibition was -4.45% in assay [1]; -3.25% in assay [2]; -25.1% in assay [3]; -26.8% in assay [4]; -23.6% in assay [5]; 2.3% in assay [6].
Regarding `Cc1ccc(-n2cnc3c(=O)[nH]cnc32)cc1N`, the growth inhibition in assay [1] was -12.6%; in assay [2] it was 5.45%; in assay [3], 3.3%; in assay [4], -9.9%; in assay [5] it was -6.25%; in assay [6], 11.2%.
Take `Cc1ccc(S(=O)(=O)N2CCN(C=S)CC2)cc1`: the growth inhibition in assay [1] was 22.4%; in assay [2] it was -30.8%; in assay [3], 14.2%; in assay [4], 3.9%; in assay [5], 23.2%; in assay [6], 26.9%.
Take `CC(=O)OCc1cc(Cl)c(OC(C)=O)c(COC(C)=O)c1`: the growth inhibition is 7.75% in assay [1]; -10.2% in assay [2]; 8.8% in assay [3]; 20.1% in assay [4]; -9.05% in assay [5]; 3.65% in assay [6].
In the case of `c1ccc(-c2nnn(CCN3CCCCC3)n2)cc1`, the growth inhibition in assay [1] is 33.1%; in assay [2] it was 20.9%; in assay [3] it was -3.9%; in assay [4], 12.1%; in assay [5] it was 34%; in assay [6], 23.5%.
Consider `C[N+]1(C)C2CCC1CC(OC(=O)C(O)c1ccccc1)C2` (stereo unspecified), for which the growth inhibition in assay [1] is -6.8%; in assay [2], -54.4%; in assay [3] it was -5.1%; in assay [4], -4.85%; in assay [5] it was -13.8%; in assay [6] it was -4.8%.
Turning to `CC(=O)Nc1ncc(Br)s1`, the growth inhibition in assay [1] is 6.75%; in assay [2], 6.05%; in assay [3] it was -18.4%; in assay [4], -13.8%; in assay [5], -9.4%; in assay [6] it was 5.3%.
With `CCOC(=S)Sc1ccc2c(c1)-c1ccc(F)cc1C2=O`, the growth inhibition in assay [1] was 7%; in assay [2], 6.3%; in assay [3], 2.1%; in assay [4], 10.2%; in assay [5], -3.85%; in assay [6], -1.65%.
Consider `COC(=O)C(CC(C)C)NC(=O)C(CCCN=C(N)N)NC(=O)OCc1ccccc1` (stereo not drawn) (Cbz-Arg-Leu-OMe; configuration not given here), for which the growth inhibition is -27.7% in assay [1]; -17.6% in assay [2]; -15.7% in assay [3]; 4.15% in assay [4]; -10.3% in assay [5]; -12.8% in assay [6].
On to `C=C1CC(C)(Cn2c(N)nc3nc[nH]c3c2=O)OC1=O` (stereo unspecified), for which the growth inhibition in assay [1] is 11.7%; in assay [2] it was 5.95%; in assay [3], 11.1%; in assay [4], 12.9%; in assay [5] it was 14.1%; in assay [6], 4.8%.
In the case of `COC(=O)CCC(=O)CC(=O)C1=NS(=O)(=O)c2nc(S(N)(=O)=O)c(Cl)cc2N1`, the growth inhibition is -5.3% in assay [1]; 6.7% in assay [2]; -14.8% in assay [3]; -24.6% in assay [4]; -16.1% in assay [5]; -1.35% in assay [6].
As to `CCNC(=O)NC(=O)C(C)(C)Oc1ccc(Cl)cc1`, the growth inhibition in assay [1] is -8.4%; in assay [2], 10.4%; in assay [3] it was 7.4%; in assay [4], 12.5%; in assay [5], 12.4%; in assay [6] it was 18.8%.
As to `Cc1[nH]c(-c2ccccc2)c2nc(N(C)C)oc(=O)c12`, the growth inhibition was -11.4% in assay [1]; 29.3% in assay [2]; 17.4% in assay [3]; 10.5% in assay [4]; 34.1% in assay [5]; -5.25% in assay [6].
Regarding `Cc1cccc(NC(C(=O)O)c2ccccc2)c1` (stereo unspecified), the growth inhibition in assay [1] is -13.8%; in assay [2], 8.8%; in assay [3] it was -12.8%; in assay [4], -65.2%; in assay [5], 26.1%; in assay [6] it was 5.45%.
Turning to `C=C1C(=O)OC2C1C(OC(=O)/C(C)=C/C)CC(O)(CCl)C1C(O)C=C(C)C21O` (stereo unspecified), the growth inhibition in assay [1] is 33.5%; in assay [2] it was 14.6%; in assay [3] it was 21.6%; in assay [4] it was 20.8%; in assay [5], 10.1%; in assay [6] it was -51.1%.
With `O=C1c2c(nc3ccccc3c2-c2ccccc2)CN1Nc1ccccc1`, the growth inhibition was -12% in assay [1]; -24.9% in assay [2]; -9.45% in assay [3]; 5.65% in assay [4]; -37.7% in assay [5]; -19.4% in assay [6].
`CC(N)/C(N)=N/O` (stereo unspecified): the growth inhibition is 11.2% in assay [1]; 4.9% in assay [2]; -0.95% in assay [3]; -2.45% in assay [4]; 18.4% in assay [5]; 15% in assay [6].
Consider `COc1c(O)c2c(=O)cc3c4c5c(cc(=O)c6c(O)c(OC)c(CC(C)O)c(c(c1CC(C)O)c24)c65)OCO3` (stereo unspecified), for which the growth inhibition was 74.5% (active) in assay [1]; 97.8% (active) in assay [2]; 76.3% (active) in assay [3]; 37.5% in assay [4]; 5.55% in assay [5]; 70.5% (active) in assay [6].
Turning to `CC1(C)CC(O)(Cc2ccccc2)C(O)c2ccccc21` (stereo unspecified), the growth inhibition was 45.5% in assay [1]; 32.1% in assay [2]; 31.6% in assay [3]; 54.5% in assay [4]; 26.1% in assay [5]; 74.2% (active) in assay [6].
Turning to `CCCCCCCCCCCCCC(=O)OC`, the growth inhibition in assay [1] was 27.6%; in assay [2] it was 15.3%; in assay [3], 16.5%; in assay [4], -9.3%; in assay [5], -1.4%; in assay [6], 31.4%.

(Values after PubChem BioAssay (NCI).)
